Most compounds without a hit are left out; they make up all but 17% or so of the library.
HepG2 viability: kills HepG2 cells in TGF-b inhibitor counter-screen; HepG2 CAGA-GFP viability, ATP luminescence, 18 h; Potency, µM (doses to about 46.1 µM), for the others: at the top dose activity change, negative = cytotoxicity, usual class: cytotoxic; 410,000 compounds, 0.76% hits; AID 588856
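HepG2 CAGA-GFP cells (1000/well, DMEM with 1% FBS) received compound, then TGF-beta at 500 pg/mL final, and were incubated 18 hours at 37 degrees C. Viability was read by CellTiter-Glo luminescence. Media-only wells were set as complete cell-killing and DMSO as no toxicity.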
HT1080NT lethal: kills 2HG-producing HT-1080-NT fibrosarcoma cells; Potency, µM (top dose mostly 46.1 µM), for the others: at the top dose activity, negative = less viability, most hits filed as cytotoxic; 360,000 compounds, 1.6% hits; HT-1080-NT fibrosarcoma viability, CellTiter-Glo ATP luminescence, 48 h;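 note: NT is the 2HG producing partner of a matched IDH1 knockdown line; 0% = DMSO-treated cells and -100% = media-only wells without cells; nearly all actives have a fitted effect of over 55% in size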
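Viability by CellTiter-Glo luminescence after 48 h compound exposure at 37C of HT-1080-NT cells (750/well, RPMI, 5% FBS). % activity scaled between DMSO wells and medium-only wells, then curve-fitted and categorized by curve class.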
TGFb inhibitor: blocks TGF-b signaling; AID 588855; HepG2 CAGA-GFP TGF-b/SMAD3 reporter, GFP fluorescence, 18 h; TGF-beta stimulated, 500 pg/mL final; Potency, µM (series often up to 46.1 µM), without a hit: top-dose activity, negative = inhibition, most hits filed as inhibitors; 410,000 compounds, 1.2% hits; note: % is set by controls: 0 for no effect and ±100 for the full control effect; nearly all actives have a fitted effect of over 65% in size
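HEPG2 CAGA-GFP reporter cells (1000/well, DMEM with 1% FBS) received compounds, then recombinant TGF-beta at 500 pg/mL final for 18 hours at 37 degrees C. Per-cell GFP summed per well was normalised to unstimulated and stimulated DMSO controls before curve fitting.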
TDP1 cell CPT: growth inhibition of DT40 Tdp1-/-;hTDP1 cells with camptothecin (screen for TDP1 inhibitors); chicken DT40 Tdp1-/-;hTDP1 cells + 20 nM CPT, ATP luminescence, 48 h; AID 686979; Potency, µM (highest dose often 46.2 µM), without a hit: at the top dose activity change, negative = growth inhibition, actives largely listed as inhibitors; 420,000 compounds, 12% hits; note: % is set by controls: 0 for no effect and ±100 for the full control effect; nearly all actives have a fitted effect of over 55% in size
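Chicken DT40 Tdp1-/- cells complemented with human TDP1, 400 cells/well, exposed to compounds plus 20 nM camptothecin for at least 48 h at 37 C; viability read as ATP content by CellTiter-Glo luminescence.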
DT40 TDP1 no CPT: qHTS for Inhibitors of human tyrosyl-DNA phosphodiesterase 1 (TDP1): qHTS in cells in absence of CPT; DT40 Tdp1-/- hTDP1 cells, no CPT, ATP luminescence, 48 h; Potency, µM (titrated, usually from 46.2 µM), for the others: top-dose activity change, negative = growth inhibition, usual class: inhibitors; 420,000 compounds, 15% hits; AID 686978, 2013; note: % is set by controls: 0 for no effect and ±100 for the full control effect; nearly all actives have a fitted effect of over 55% in size
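Readout: luminescence from CellTiter-Glo after 30 min in the dark at RT. Cells: DT40 Tdp1-/- with stable hTDP1, 400/well. Exposure: compounds alone, ≥48 hr, 37 °C.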
HT1080 IDH1KD tx: kills HT-1080 cells with IDH1 knockdown | Potency, µM (highest dose often 46.1 µM), without a hit: top-dose activity, negative = toxicity, actives largely listed as cytotoxic | AID 686971 | HT-1080 IDH1 knockdown viability, ATP luminescence, 48 h | 360,000 compounds, 2% hits;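 note: 0% = DMSO wells and -100% = cell-free medium wells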
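CellTiter-Glo luminescence after 48 h compound exposure at 37 degrees C of IDH1-knockdown HT-1080 cells in 5% FBS RPMI. %Activity scaled between DMSO wells and cell-free media wells, with curves fitted and assigned curve classes.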
* hit, by the source's call; ? = inconclusive; · = no result given; [ ] = another dose, or the depositor's remark. Calls come from the whole dose curve; as a rule, active = well fitted curve in the direction sought with a large enough effect; inconclusive = small, poorly fitted or top-dose-only effect, or another doubt; inactive = no such curve, though single readings can be large; an effect the other way counts as inactive or inconclusive. Potency is the fitted concentration of half-maximal effect.

SMILES | HepG2 viability | HT1080NT lethal | TGFb inhibitor | TDP1 cell CPT | DT40 TDP1 no CPT | HT1080 IDH1KD tx
Cn1c(SCC(=O)N2CCN(S(=O)(=O)c3ccccc3)CC2)nc2ccccc21 | -8.9% | -1.6% | -3.6% | -8.2% | ? | -2.1%
COc1ccc(/C=C/C(=O)Nc2c(C(=O)O)[nH]c3ccccc23)cc1OC | -2.0% | -1.1% | -1.4% | 20.6µM* | ? | -2.8%
CN(Cc1ccccn1)C(=O)c1cc(COc2ccc(F)cc2Cl)on1 | -44.1% | 2.2% | -21.3% | ? | 23.1µM* | 3.0%
CCCCc1ccc(N/C(N)=N/c2nc(C)cc(C)n2)cc1 | 15.8µM* | 32.6µM* | ? | ? | 5.17µM* | 20.6µM*
Cc1ccc2nc3c(cc2c1)CN(Cc1ccco1)C(=NCC1CCCO1)S3 (configuration not stated) | -16.6% | 10.4% | 3.8% | ? | ? | -0.1%
Fc1ccc2nc(Nc3nc4c(F)cc(F)cc4s3)sc2c1 | -6.1% | -7.3% | ? | 16.4µM* | 14.6µM* | -7.3%
Oc1[nH]c2c(Cl)cc(Cl)cc2c1N=NC(=S)NCC1CCCO1 (configuration not stated) | -4.2% | -7.7% | ? | 3.66µM* | 4.61µM* | -14.9%
FC(F)(F)c1cccc(N2CCN(C(=S)NCC3CCCO3)CC2)c1 (configuration not stated) | -12.2% | -8.8% | ? | ? | 23.1µM* | ?
NC1(C(=O)O)CSSC1 | -14.8% | ? | ? | -117.9% | 7.31µM* | ?
CN(c1ccccc1)S(=O)(=O)c1cccc(NC(=O)Nc2ccc(Cl)cc2C#N)c1 | -44.9% | -1.9% | -20.1% | ? | 23.1µM* | 0.3%
C=C(C)Cc1c(C)c(C#N)c2[nH]c3ccccc3n2c1=O | -18.3% | -12.8% | -32.2% | 3.3% | ? | 16.4µM*
Cc1c(C(=O)NCC(c2ccco2)N(C)C)oc2c(Cl)cccc12 (configuration not stated) | 0.0% | -3.3% | -0.7% | ? | ? | 7.1%
Cc1ccc2cc3cc(C(=O)N4CCN(c5cccc(C(F)(F)F)c5)CC4)sc3nc2c1 | 10.3% | · | 6.9% | 2.4% | 7.2% | ·
CC(CC(C)C(=O)Nc1ccccc1C(C)(C)C)C(=O)O (configuration not stated) | -20.6% | 8.8% | 3.7% | 0.3% | -20.1% | 7.1%[9.24 µM]
O=C1OC[C@H]2CCCN2C(=O)[C@@H](CC(=O)N(CCO)Cc2ccccc2)C/C=C\C[C@@H]1Cc1ccc(F)cc1 | -24.5% | -9.2% | -21.3% | 7.31µM* | 18.4µM* | -0.3%
CCOC(=O)/C(C#N)=C1\CCCN1CC(N)=S | -1.1% | 13.7% | -6.7% | -4.3% | -3.4% | 4.7%
COc1cccc(N2C(=O)CSC23C(=O)N(CC(=O)Nc2cccc(Cl)c2)c2ccccc23)c1 (configuration not stated) | -17.6% | · | -23.5% | 18.4µM* | ? | ·
NC(=O)[C@H]1CC2(CC(c3cccc(NC(=O)COc4ccc(Cl)cc4)c3)=NO2)CN1C(=O)CC(c1ccccc1)c1ccccc1 (some centres not stated) | -1.1% | -2.6% | ? | ? | ? | -16.8%
CCCCC[C@H](O)CC[C@H]1[C@H](O)CC(=O)[C@@H]1CCCCCCC(=O)O | · | · | · | 3.5%[4.12 µM] | 3.9%[4.12 µM] | ·
O=C(c1ccccc1)N1CCN(Cc2c[nH]c3ccccc23)CC1 | -22.1% | 3.0% | 1.9% | ? | ? | -0.6%
O=C(NCCC1=CCCCC1)C1CCCN(S(=O)(=O)c2ccc(F)cc2)C1 (configuration not stated) | -12.2% | -0.7% | 1.3% | 11.6µM* | 20.6µM* | 0.0%
O=C(CCCN1C(=O)/C(=C/c2cccs2)SC1=S)NNC(=O)c1ccc(F)cc1 | -53.4% | -18.2% | ? | 25.9µM* | ? | -16.1%
C=CCOC(=O)N1CCC2CC1c1cc(-c3cccc(C)c3)ccc12 (configuration not stated) | -39.9% | -8.3% | -35.3% | ? | ? | -14.0%
O=C(c1nc[nH]c1C(=O)N1CCN(c2ccccc2)CC1)N1CCN(c2ccccc2)CC1 | 6.5% | -22.4% | 7.4% | 13µM* | -7.8% | 1.2%
Cc1nnsc1C(=O)Nc1ccc(S(=O)(=O)N2CCCC(C)C2)cc1 (configuration not stated) | -19.1% | -14.1% | ? | ? | ? | -5.8%
SMILES | HepG2 viability | HT1080NT lethal | TGFb inhibitor | TDP1 cell CPT | DT40 TDP1 no CPT | HT1080 IDH1KD tx
CCc1ccccc1Oc1nc(NCCOC)nc2cc(-c3ccccc3)sc12 | -4.5% | -2.7% | -7.1% | ? | ? | 3.9%
Cc1cccc(/C=N/NC(=O)Cn2nc(C)cc2C)n1 | 13.4% | -5.2% | 3.6% | 0.6% | 3.1% | -0.9%
CC1C(=O)C(C)C(c2cc(Cl)ccc2O)NC1c1cc(Cl)ccc1O (configuration not stated) | -144.3% | 16.4µM* | ? | ? | -73.4% | 23.1µM*
Cc1cccc(CN2C(=O)c3ccccc3Sc3ccc(C(=O)NCCc4ccccc4)cc32)c1 | -4.6% | · | -9.2% | -15.8% | ? | ·
O=C(NCCNC(=O)c1ccc(-c2cc(Cl)ccc2Cl)o1)c1cnccn1 | 4.5% | -3.1% | 1.0% | ? | 20.6µM* | 0.0%
CC(C)(CNC(=O)c1cccc(S(=O)(=O)Nc2ccc(SC(F)F)cc2)c1)N1CCOCC1 | -15.2% | -6.5% | 1.0% | ? | 0.4% | -3.5%
O=C(COc1ccccc1C(=O)Nc1ccccc1)NC1CCCCC1 | · | -20.6% | · | ? | ? | -18.3%
COc1ccc(C(C)=O)c(OCC(=O)NCCC2=CCCCC2)c1 | -8.0% | 9.2% | -6.1% | -75.3% | 0.581µM* | -0.9%
CC(=O)SC1CC(=O)C=C2CCC3C4CCC(=O)OC4(C)CCC3C21C (configuration not stated) | -1.2% | 7.8% | 16.5% | 14.8% | -10.9% | 4.0%
Cc1cccc(CN2Cc3cccc4c3[C@H](C=CC4)CC2=O)c1 | 0.7% | · | -9.6% | 15.8µM* | 20µM* | ·
COc1cccc(-c2ccnc(-n3ncc(C(=O)NCC4(N5CCCCC5)CCCC4)c3C)n2)c1 | · | · | · | 10.2%[9.04 µM] | -17.3% | ·

Bioassay records: PubChem, National Center for Advancing Translational Sciences (NCATS)
